These results are taken from PubChem BioAssay (NCI).

Structures are written as SMILES. Compounds without any hit were thinned out: in the full panel of roughly 83,000, 20% have a hit.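 Treatment: one concentration, 48 hours, 96-well format. Scoring: percent growth, with anything below 10 considered active.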 A number with no mark means an inactive call. Calls of active or inactive are those of the source.

Test systems include NCI-H23 lung; NCI-H226 lung; NCI-H322M lung; HOP-62 NSCLC; NCI-H460 lung; HOP-92 NSCLC; NCI-H522 lung; A549/ATCC NSCLC; 786-0 renal; COLO 205 colon; DU-145 prostate; K-562 leukemia; MALME-3M melanoma; MDA-MB-231 breast; RXF 393 renal; SF-268 CNS; SF-295 CNS; SF-539 CNS; UACC-257 melanoma; M14 melanoma.
What all share (assay): NCI-60 one-dose screen, 48 h (100 = growth as untreated, 0 = no growth, -100 = all killed)
Common to all, as to conditions: 10 µM unless noted

Turning to `CCCCN(CCC#N)C(N)=O`, the growth with NCI-H23 lung was 115%; in the assay on NCI-H226 lung it was 103%; in the assay with NCI-H322M lung, 107%; in the assay with HOP-62 NSCLC it was 105%; with NCI-H460 lung, 108%; in the assay with HOP-92 NSCLC, 97.2%. In addition, the growth was 105% with NCI-H522 lung; 109% in the assay on A549/ATCC NSCLC; 92% with 786-0 renal; 120% in the assay with COLO 205 colon; 97.2% in the assay on DU-145 prostate; 115% in the assay on K-562 leukemia. Also, the growth is 98.4% in the assay on MALME-3M melanoma; 104% with MDA-MB-231 breast; 109% with RXF 393 renal; 99.7% with SF-268 CNS; 111% in the assay with SF-295 CNS; 100% in the assay with SF-539 CNS. Also, the figures for the growth in the assay with UACC-257 melanoma and with M14 melanoma were 101% and 112%, respectively.

With `CCNc1nc(-c2ccc(Cl)c(OC)c2)c(-c2ccnc(NCCNS(=O)(=O)c3ccc(Cl)cc3)n2)s1`, the growth in the assay with NCI-H23 lung was 26.2%; in the assay with NCI-H226 lung, 20.8%; in the assay on NCI-H322M lung, 44.9%; in the assay with HOP-62 NSCLC, 21.5%; with NCI-H460 lung it was 17.1%; in the assay with HOP-92 NSCLC, -2.89% (active). The growth in the assay with NCI-H522 lung is -25.5% (active); in the assay on A549/ATCC NSCLC it was 27.6%; in the assay with 786-0 renal it was 6.16% (active); with COLO 205 colon it was 26.2%; in the assay with DU-145 prostate, 44.3%; in the assay with K-562 leukemia, 18.3%. Also, the growth was 46.2% in the assay on MALME-3M melanoma; 0.973% (active) in the assay with MDA-MB-231 breast; 18.9% in the assay on RXF 393 renal; 37% with SF-268 CNS; 17.2% in the assay with SF-295 CNS; 38.3% with SF-539 CNS. For the same molecule, the values for the growth with UACC-257 melanoma and in the assay on M14 melanoma were 50.4% and 29.7%, respectively.

Consider `CCOC(=O)CSc1nc2sc3c(c2c(=O)n1-c1ccccc1)CCCCC3`, for which the growth in the assay on NCI-H23 lung was 96.2%; with NCI-H226 lung it was 93%; in the assay on NCI-H322M lung, 108%; in the assay on HOP-62 NSCLC, 97.6%; in the assay on NCI-H460 lung, 110%; in the assay with HOP-92 NSCLC, 104%. The growth is 80.4% in the assay on NCI-H522 lung; 104% in the assay on A549/ATCC NSCLC; 109% in the assay with 786-0 renal; 119% in the assay with COLO 205 colon; 108% in the assay with DU-145 prostate; 98.4% with K-562 leukemia. Moreover, the growth in the assay with MALME-3M melanoma is 109%; in the assay on MDA-MB-231 breast, 105%; in the assay with RXF 393 renal, 119%; in the assay with SF-268 CNS it was 104%; with SF-295 CNS, 96.3%; with SF-539 CNS it was 101%. For the same molecule, the figures for the growth with UACC-257 melanoma and in the assay with M14 melanoma were 96.8% and 108%, respectively.

`C=C(c1ccc(OC)c(/C=C/C(=O)c2cc(OC)c(OC)c(OC)c2)c1)c1cc(OC)c(OC)c(OC)c1`: the growth in the assay on NCI-H23 lung is -33.2% (active); in the assay on NCI-H226 lung, -38% (active); with NCI-H322M lung, 17.9%; in the assay with HOP-62 NSCLC, 11.5%; in the assay with NCI-H460 lung it was -30.6% (active); with HOP-92 NSCLC it was 40.2%. In addition, the growth in the assay on NCI-H522 lung was -19.3% (active); with A549/ATCC NSCLC, 9.3% (active); with 786-0 renal, -64.3% (active); in the assay on COLO 205 colon, -13.6% (active); in the assay on DU-145 prostate, 15.6%; in the assay on K-562 leukemia it was 12.7%. Besides, the growth with MALME-3M melanoma is -6.73% (active); with MDA-MB-231 breast, 30.4%; with RXF 393 renal, -68.5% (active); with SF-268 CNS it was 21.7%; with SF-295 CNS it was 30.5%; in the assay on SF-539 CNS, -84.7% (active). Further, the growth with UACC-257 melanoma is 2.85% (active); in the assay with M14 melanoma, 4.85% (active).

On to `O=C1C(c2c(O)[nH]c3ncccc23)=Nc2ccccc21`, for which the growth with NCI-H23 lung was 76%; with NCI-H226 lung, 89%; in the assay on NCI-H322M lung, 79.7%; in the assay on HOP-62 NSCLC, 86.8%; with NCI-H460 lung it was 47.7%; with HOP-92 NSCLC, 96.9%. For the same molecule, the growth in the assay with NCI-H522 lung is 76.3%; with A549/ATCC NSCLC, 82.4%; in the assay with 786-0 renal it was 84.1%; with COLO 205 colon it was 82.8%; with DU-145 prostate it was 81.2%; in the assay with K-562 leukemia it was 85.5%. In addition, the growth in the assay on MALME-3M melanoma is 139%; in the assay with MDA-MB-231 breast, 78.3%; in the assay with RXF 393 renal it was 71.2%; with SF-268 CNS it was 84.4%; with SF-295 CNS, 102%; in the assay on SF-539 CNS it was 90.9%. Further, the growth with UACC-257 melanoma was 96.5%; in the assay with M14 melanoma, 93.7%.

For the molecule `COc1cc2cc(Oc3ccc(NC(=O)Nc4ccc(Cl)c(Cl)c4)cc3)c(C)nc2cc1OCCN1CCCCC1`, the growth in the assay with NCI-H23 lung is 107%; with NCI-H226 lung, 77.7%; in the assay on NCI-H322M lung it was 104%; in the assay with HOP-62 NSCLC, 107%; in the assay on NCI-H460 lung, 102%; with HOP-92 NSCLC it was 75.1%. In addition, the growth is 102% in the assay on NCI-H522 lung; 86.9% in the assay with A549/ATCC NSCLC; -70% (active) in the assay with 786-0 renal; 112% in the assay on COLO 205 colon; 97% with DU-145 prostate; -35.7% (active) with K-562 leukemia. Moreover, the growth in the assay on MALME-3M melanoma was 13.9%; in the assay on MDA-MB-231 breast it was 91.4%; with RXF 393 renal, 73.7%; in the assay with SF-268 CNS, 92%; in the assay with SF-295 CNS it was 99.1%; in the assay on SF-539 CNS, 86.8%. The growth is 93.6% in the assay with UACC-257 melanoma and -33.4% (active) in the assay with M14 melanoma.

In the case of `CCN1C(=O)N(CC)C2C1NC(=S)N2/N=C/C=C/c1cccs1` (stereo not given), the growth with NCI-H23 lung is 42.6%; with NCI-H226 lung, 64.5%; with NCI-H322M lung it was 50.9%; with HOP-62 NSCLC it was 51.1%; with NCI-H460 lung, 7.03% (active); in the assay with HOP-92 NSCLC, 88.8%. Further, the growth in the assay with NCI-H522 lung is -5.25% (active); in the assay with A549/ATCC NSCLC, 24.9%; with 786-0 renal, 43.1%; with COLO 205 colon, 18.3%; in the assay on DU-145 prostate it was 23%; with K-562 leukemia, 11.2%. In addition, the growth in the assay with MALME-3M melanoma was 45.5%; in the assay with MDA-MB-231 breast it was 26.6%; in the assay with RXF 393 renal it was -5.1% (active); in the assay on SF-268 CNS, 66.2%; in the assay with SF-295 CNS it was 16.2%; in the assay with SF-539 CNS, -16% (active). Also, the growth was 63.1% with UACC-257 melanoma and 12.3% in the assay on M14 melanoma.

Take `COc1ccc(-n2c(=O)n(-c3ccc(-c4nc5ccc(F)cc5s4)cc3)c(=O)c3cccnc32)cc1`: the growth in the assay on NCI-H23 lung is 89.9%; in the assay with NCI-H226 lung it was 105%; in the assay on NCI-H322M lung it was 102%; in the assay with HOP-62 NSCLC it was 89.2%; in the assay on NCI-H460 lung it was 110%; with HOP-92 NSCLC it was 118%. For the same molecule, the growth in the assay on NCI-H522 lung is 88.8%; with A549/ATCC NSCLC it was 96.5%; in the assay with 786-0 renal it was 99.5%; in the assay on COLO 205 colon it was 106%; in the assay with DU-145 prostate, 106%; in the assay on K-562 leukemia it was 99.7%. The growth in the assay on MALME-3M melanoma is 101%; in the assay on MDA-MB-231 breast, 97.1%; with RXF 393 renal it was 129%; in the assay on SF-268 CNS, 106%; in the assay with SF-295 CNS it was 94.5%; with SF-539 CNS it was 107%. In addition, the growth with UACC-257 melanoma was 94.7%; in the assay on M14 melanoma, 107%.
